Screening results deposited in PubChem BioAssay by The Scripps Research Institute Molecular Screening Center.
PP5 primary – PP5 phosphatase inhibitors, primary screen, biochemical, fluorescence | AID 1987, 2009 | inhibition, % at 6.7 µM | Serine/threonine-protein phosphatase 5 (Homo sapiens), P53041 | 320,000 tested, 0.18% active | purified PP5c, OMFP substrate fluorescence;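 active = inhibition above the campaign's mean inhibition across all tested compounds plus 3 SD, cut at about 9.5% in these data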;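 note: 0% = DMSO only and 100% = 100 µM cantharidin control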
Target sequence (P53041 whole entry, looked up): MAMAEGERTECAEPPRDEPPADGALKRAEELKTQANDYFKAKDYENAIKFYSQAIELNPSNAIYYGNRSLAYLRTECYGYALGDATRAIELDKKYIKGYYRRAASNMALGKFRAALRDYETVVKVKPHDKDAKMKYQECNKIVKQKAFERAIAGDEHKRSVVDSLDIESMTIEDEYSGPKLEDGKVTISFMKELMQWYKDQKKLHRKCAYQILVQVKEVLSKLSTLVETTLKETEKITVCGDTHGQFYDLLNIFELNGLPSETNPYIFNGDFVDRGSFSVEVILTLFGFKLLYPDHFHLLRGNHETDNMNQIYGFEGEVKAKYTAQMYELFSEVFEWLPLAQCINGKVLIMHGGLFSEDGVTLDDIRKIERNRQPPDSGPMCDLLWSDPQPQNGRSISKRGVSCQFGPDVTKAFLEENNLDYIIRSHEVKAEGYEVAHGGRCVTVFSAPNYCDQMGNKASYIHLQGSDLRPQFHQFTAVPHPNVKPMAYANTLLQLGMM
PAFAH1B3 inh – PAFAH1B3 enzyme inhibitors, primary screen, biochemical, fluorescence polarization, human | Platelet-activating factor acetylhydrolase IB subunit alpha1 (Homo sapiens), Q15102 | recombinant PAFAH1B3, FP-rhodamine probe | inhibition, % at 3.39 µM | 340,000 tested, 0.28% active | AID 492972, 2010;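 active = inhibition above the screen-wide average of all tested compounds plus 3 SD, cut at about 25% in these data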;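 note: 0% = enzyme with DMSO only and 100% = wells lacking PAFAH1B3 protein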
pPAFAH inh – pPAFAH enzyme inhibitors, primary screen, biochemical, fluorescence polarization, human. recombinant pPAFAH, FP-rhodamine probe fluorescence polarization. inhibition, % at 3.39 µM. 330,000 tested, 1.5% active. AID 463082, 2010;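 active = inhibition above the mean inhibition across the screen plus 3 SD, cut at about 25% in these data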;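 note: inhibitors block binding of the rhodamine activity-based probe so polarization drops; 0% = enzyme with DMSO and 100% = wells lacking pPAFAH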
PP1 inh – PP1-alpha phosphatase inhibitors, primary screen, counter-screen for PP5 inhibitor project, biochemical, fluorescence, OMFP substrate, single point | Serine/threonine-protein phosphatase PP1-alpha catalytic subunit (Homo sapiens), P62136 | purified PP1alpha | inhibition, % at 6.7 µM | 320,000 tested, 0.9% active;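 active = inhibition above the mean inhibition of all tested compounds plus 3 SD, computed separately for each screening campaign, cut at about 15% in these data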
PAFAH1B2 FP inh – PAFAH1B2 enzyme inhibitors, primary screen, biochemical, fluorescence polarization, human; Platelet-activating factor acetylhydrolase IB subunit alpha2 (Homo sapiens), P68402; recombinant PAFAH1B2, FP-rhodamine activity probe; inhibition, % at 3.39 µM; 340,000 tested, 1.2% active; AID 492953, 2010;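 active = inhibition above the mean of all tested compounds plus 3 SD, cut at about 24% in these data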;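 note: 0% = enzyme with DMSO and 100% = wells lacking PAFAH1B2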
PAFAH2 FP inh – PAFAH2 enzyme inhibitors, primary screen, biochemical, fluorescence polarization, human; recombinant PAFAH2, FP-rhodamine activity probe; inhibition, % at 3.39 µM; 340,000 tested, 0.99% active;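 active = inhibition above the mean over all tested compounds plus 3 SD, cut at about 30% in these data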;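 note: inhibitors block probe labeling of enzyme so polarization drops; 0% = enzyme with DMSO and 100% = wells lacking PAFAH2 protein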
PAFAH2 FP conf – PAFAH2 enzyme inhibitors, confirmation, biochemical, fluorescence polarization, human | shares compounds with PAFAH2 FP inh | recombinant PAFAH2, FP-rhodamine activity probe | inhibition, % at 3.39 µM | 2,300 tested, 65% active | AID 493030, 2011;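 active = mean inhibition over three repeats above a set limit taken from the earlier primary screen, cut at about 30% in these data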;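 note: inhibitor blocks binding of rhodamine activity probe so polarization falls; 0% = enzyme with DMSO and 100% = wells lacking PAFAH2 protein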
Active calls of the source: *; nt = no result given. Most compounds without a hit are left out; they make up all but 3.4% or so of the library.

SMILES | PP5 primary | PAFAH1B3 inh | pPAFAH inh | PP1 inh | PAFAH1B2 FP inh | PAFAH2 FP inh | PAFAH2 FP conf
Cc1sc2nc(-c3cccs3)oc(=O)c2c1C | 0 | -2 | -3 | -1 | -3 | 63* | 67*
O=C(COC(=O)c1cccs1)Nc1cccc(S(=O)(=O)NC2=NCCCCC2)c1 | 1 | 8 | 4 | -3 | 5 | 48* | 36*
O=C(NC1CCCCC1)C(c1ccncc1)N(CC1CCCO1)C(=O)C(F)(F)F (stereo unspecified) | -1 | 2 | -2 | -4 | 2 | 41* | 19
CC(=O)c1ccccc1NC(=O)COC(=O)/C=C/c1ccc(C)o1 | -2 | 1 | 6 | -1 | 2 | 31* | 24
CCN(CC)S(=O)(=O)c1ccc2c(c1)nc(CCC(=O)OCC(=O)N1CCc3ccccc31)n2C | -3 | 7 | 3 | -2 | 5 | 71* | 82*
C[C@H](NC(=O)c1ccccc1)C(=O)Nc1nc(-c2ccccn2)cs1 | 2 | -2 | -5 | 7 | 0 | -5 | nt
O=C(COC(=O)CCCN1C(=O)c2cccc3cccc(c23)C1=O)Nc1cccc(C(F)(F)F)c1 | 5 | -9 | 2 | 5 | -11 | 36* | 33*
CCCCC(=O)Nc1ccnc(-c2cccnc2)n1 | 1 | 1 | 2 | 2 | -2 | -6 | nt
COc1ccc(/C=C/C(=O)OCC(=O)NC2CCCC(C)C2C)cc1S(=O)(=O)N1CCOCC1 (stereo unspecified) | 0 | -1 | 0 | 2 | 2 | 67* | 75*
CCC(C)c1ccccc1NC(=O)COC(=O)c1ccc(C)c(NC(=O)c2ccco2)c1 (stereo unspecified) | 2 | 4 | 1 | -1 | -1 | 78* | 74*
Cc1cc(C(=O)N2CCC(Cc3ccccc3)CC2)c(C)o1 | 1 | 11 | 4 | -3 | 3 | 3 | nt
O=C(COC(=O)c1ccc(Br)cc1)NCc1ccc(F)cc1 | -3 | 10 | 20 | -3 | 0 | 42* | 27
CCc1ccc(NC(=O)COC(=O)CCc2nc3cc(S(=O)(=O)N(CC)CC)ccc3n2C)cc1 | 4 | 7 | 6 | 0 | 6 | 63* | 75*
CC(CCc1ccccc1)NC(=O)COC(=O)C(CCC(N)=O)NC(=O)c1ccc(F)cc1 (stereo unspecified) | 2 | 1 | 2 | -2 | 1 | -1 | nt
O=C(COC(=O)C1CC1)Nc1ccc(N=Nc2ccccc2)cc1 | 4 | 4 | 10 | 0 | 3 | 85* | 78*
CCCNC(=O)COC(=O)c1ccc(Cl)c(S(=O)(=O)N2CCCC2)c1 | 0 | -1 | 9 | -1 | 1 | 34* | 16
Cc1cc(/C=C2/C(=O)NN(c3ccccc3)C2=O)c(C)n1-c1cccc(O)c1 | 3 | 7 | 19 | 4 | 16 | 15 | nt
N#CCC(=O)Nc1ccc(C(=O)OCC(=O)NC2CCCCCC2)cc1 | 1 | 4 | 6 | -2 | 3 | 83* | 84*
Cc1ccc(S(=O)(=O)N(C)C)cc1NC(=O)COC(=O)c1ccc(Cl)cc1 | -1 | 10 | 6 | 2 | 6 | 35* | 26
CNc1ccc(Br)cc(C(=O)/C=C/c2cccc(OC)c2OC)c1=O | -1 | 6 | 20 | 9 | 5 | 13 | nt
CCN(CC(=O)NCc1ccc(F)cc1)C(=O)CCNS(=O)(=O)c1cccc(C)c1 | 3 | -1 | -4 | 0 | -2 | -4 | nt
O=C(Nc1nc(-c2ccccn2)cs1)c1cc2ccccc2o1 | -2 | 6 | 3 | 10 | 2 | 5 | nt
COc1ccccc1/C=C/C(=O)OCC(=O)Nc1ccc2c(c1)OCCO2 | 1 | 5 | 16 | -3 | -1 | 80* | 78*
COc1cc(OC)cc(C(=O)OCC(=O)Nc2ccc(N3CCCCC3)cc2)c1 | -3 | 5 | 1 | 0 | 0 | 5 | nt
CCc1cccc(CC)c1NC(=O)COC(=O)c1cccc(-c2ccc(OC(C)=O)cc2)c1 | -1 | -1 | -1 | 5 | -6 | 19 | nt
SMILES | PP5 primary | PAFAH1B3 inh | pPAFAH inh | PP1 inh | PAFAH1B2 FP inh | PAFAH2 FP inh | PAFAH2 FP conf
O=C(COC(=O)C1=COCCO1)Nc1ccc(Br)cc1Br | nt | 4 | 9 | nt | -1 | 58* | 46*
O=C(Cn1[nH]c(=O)c2ccccc2c1=O)NCCN1C(=O)S/C(=C\c2ccccc2)C1=O | nt | 4 | 9 | nt | 2 | 31* | 4
COc1ccc(C(=O)OCC(=O)NC23CC4CC(CC(C4)C2)C3)c(OC)c1OC | -1 | 10 | 23 | -1 | 11 | 86* | 86*
O=C1CC(C(=O)O)C(c2ccccc2)c2ccccc21 (stereo unspecified) | nt | 4 | nt | nt | 4 | -5 | nt
Cc1cccc(C(C(=O)NC2CCCC2)N(C(=O)c2csnn2)C2CCCC2)c1 (stereo unspecified) | 0 | 3 | 5 | -1 | 3 | 3 | nt
COCc1ccc(CN2CCC(n3nccc3NC(=O)CCOc3ccccc3)CC2)o1 | 3 | 1 | 4 | 1 | -2 | 0 | nt
COc1cc([C@@H]2CC=C(C(=O)O)[C@H](c3ccc(C)cc3)N2S(=O)(=O)c2ccc(C)cc2)cc(OC)c1OC | nt | 8 | 3 | nt | 3 | -2 | nt
C/C(=N/NC(=O)c1cc(C)[nH]n1)c1ccco1 | -1 | 10 | -1 | -2 | 9 | 1 | nt
N#Cc1ccc(Cl)cc1NC(=O)COC(=O)c1ccc2c(c1)OCCO2 | 2 | 1 | 10 | 4 | -5 | 66* | 68*
CC(C)(C)OC(=O)C[C@H]1C/C=C\C[C@@H](CC(=O)N[C@H](CO)Cc2ccccc2)C(=O)NC[C@H](c2ccccc2)OC1=O | nt | 0 | 3 | nt | 10 | 52* | 8
Nc1ncccc1C(=O)OCC(=O)NC1CCCCCC1 | 1 | 9 | 6 | -3 | 5 | 42* | 25
Cc1ccc(SCCC(=O)NCC2CCCO2)cc1 (stereo unspecified) | 1 | 6 | 4 | -5 | 15 | -1 | nt
N/C(Cc1ccc(Cl)cc1)=N\OC(=O)c1ccc2ccccc2c1 | 2 | -4 | 20 | 0 | 1 | 36* | 30*
O=C(COC(=O)c1ccc(Cl)c(S(=O)(=O)N2CCCCCC2)c1)Nc1ccccc1 | 3 | -21 | 17 | 3 | -10 | 44* | 31*
Cc1ccc(S(=O)(=O)N2[C@@H](c3ccccc3F)C(C(=O)O)=CC[C@H]2c2cccs2)cc1 | -1 | 10 | 2 | 3 | 21 | 5 | nt
CC(=O)c1c[nH]c(C(=O)NC2CCCCCC2)c1 | 0 | 15 | 5 | 1 | 8 | 1 | nt
CC(=O)c1cccc(NC(=O)N[C@@H](CC(C)C)C(=O)O)c1 | 2 | 8 | 2 | -2 | 4 | -5 | nt
